Shown are actives, neighbours in structure and some others; about 2.8% of the full set was active somewhere.
LGR2 antag = Drosophila LGR2 receptor signaling inhibition; inhibition, % at 9.99 µM; HEK293 LGR2, CRE-luciferase, bursicon-stimulated, 4 h; 380,000 compounds, 0.35% hits; AID 720647;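 active = drop in luminescence signal, shown as inhibition above about 50% in the replicate tests, limit read from the data, passing the limit was not always enough; inconclusive = probably only some replicates passing the limit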;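 note: agonist challenge used bursicon conditioned medium at about half maximal strength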
EWS-Fli inh = blocks EWS/Fli oncoprotein-driven transcription | A673 NR0B1-luciferase reporter, viability-normalised | 350,000 compounds, 0.67% hits | inhibition, % at 12.6 µM | AID 651661;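 active = mean inhibition of at least 50% after viability correction, with every replicate also passing that limit; inconclusive = mean reaches 50% but only one of two replicates passes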;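 note: firefly luciferase signal divided by Alamar Blue viability fluorescence both relative to DMSO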
TWEAK Fn14 block = inhibitors of TWEAK-Fn14 interaction signaling; inhibition, % at 10 µM; 360,000 compounds, 2% hits; TWEAK-stimulated Fn14 reporter cells, luciferase luminescence, 8 h; in the data active = inhibition above about 50%
PAX8 inh HTS = PAX8 transcriptional activity inhibition; RMG-I TPO-luciferase reporter, SteadyGlo, 24 h; inhibition, % at 12.6 µM; AID 652154; 360,000 compounds, 1.2% hits;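 active = mean replicate inhibition at least 60% with every replicate also reaching 60%; inconclusive = only one of the two criteria is met; inactive = mean below 60% and not all replicates reaching 60%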;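 note: luciferase light reporting Pax8 driven TPO promoter activity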
TROY signal inh = inhibitors of TROY-dependent NF-kB signaling; AID 1347056; 360,000 compounds, 0.98% hits; Q293 LMP1-TROYcd NF-kB luciferase reporter, 4 h; inhibition, % at 10 µM;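 active = compounds whose plate-normalised and pattern-corrected inhibition of the luciferase reporter signal at the single screening dose is 50% or more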
Numbers stand for hits.

For COc1ccc(NC(=O)N(C)C[C@@H]2Oc3c(NC(=O)C4CC4)cccc3C(=O)N([C@@H](C)CO)C[C@@H]2C)cc1 the results were LGR2 antag inactive and EWS-Fli inh inactive.
COCc1cn(CC[C@H]2CC[C@H](NC(=O)Nc3ccc(Cl)cc3)[C@H](CO)O2)nn1 was read as LGR2 antag inactive, EWS-Fli inh inactive and PAX8 inh HTS inactive.
`CC(C)CC(NS(=O)(=O)c1ccccc1)C(=O)O` (configuration not stated) gave TWEAK Fn14 block inactive, PAX8 inh HTS inactive and TROY signal inh inactive.
CCOc1ccc(-n2c(-c3ccc(OC)cc3)c[n+]3c2CCCCC3)cc1 was read as LGR2 antag inactive, EWS-Fli inh inactive, TWEAK Fn14 block inactive, PAX8 inh HTS 99 and TROY signal inh inactive.
For CC(C)(C)OC(=O)NCCCCCNC(=O)c1ncn(Cc2ccccc2)c1C(=O)NCCCCCNC(=O)OC(C)(C)C the results were LGR2 antag inactive, EWS-Fli inh inactive, TWEAK Fn14 block inactive, PAX8 inh HTS 75 and TROY signal inh inactive.
Screening O=C(NCc1ccccc1)[C@@]1(Cc2ccccc2)COC(c2ccc(OCCCO)cc2)=N1 returned EWS-Fli inh inactive and PAX8 inh HTS inactive.
O=C(NCCN1C(=O)S/C(=C\c2ccc(Cl)c(Cl)c2)C1=O)c1ccc2c(c1)C(=O)N(Cc1ccncc1)C2=O was read as LGR2 antag inactive, EWS-Fli inh inactive, TWEAK Fn14 block 58, PAX8 inh HTS inactive and TROY signal inh inactive.
Screening COc1ccc(CCN(C)C(=O)c2cccc(S(=O)(=O)N3CCN(c4ccc(F)cc4)CC3)c2)cc1OC returned LGR2 antag inactive, EWS-Fli inh inactive, TWEAK Fn14 block inactive, PAX8 inh HTS inactive and TROY signal inh inactive.
Screening COc1ccc2c3c(n(C)c2c1)[C@H](CO)N(C(=O)Nc1ccc(F)cc1)CC31CN(S(=O)(=O)c2cccc(F)c2)C1 returned LGR2 antag inactive and EWS-Fli inh inactive.
CC(C)C#Cc1ccc([C@@H]2[C@@H](CO)N(C(=O)C3CCOCC3)[C@H]2C#N)cc1 was read as LGR2 antag inactive, EWS-Fli inh inactive and PAX8 inh HTS inactive.
For COc1ccc(CN(C)C[C@@H]2OCCCC[C@H](C)Oc3ccc(NC(=O)Nc4ccc(C(F)(F)F)cc4)cc3C(=O)N([C@@H](C)CO)C[C@H]2C)cc1 the results were EWS-Fli inh 72 and PAX8 inh HTS 87.
N=NC(=O)c1ccccc1Nc1c(O)[nH]c2ccccc12 was read as LGR2 antag inactive, EWS-Fli inh inactive, TWEAK Fn14 block 53, PAX8 inh HTS inactive and TROY signal inh inactive.
For O=S(=O)(Nc1ccc2c(c1)OCO2)c1cccs1 the results were TWEAK Fn14 block inactive, PAX8 inh HTS inactive and TROY signal inh inactive.
Screening O=C(CCCCCN1C(=O)c2ccccc2C1=O)Nc1ccccc1 returned TWEAK Fn14 block inactive and TROY signal inh inactive.
For S=C1NCN(CCc2ccccc2)CN1Cc1ccccc1 the results were LGR2 antag inactive, EWS-Fli inh inactive, TWEAK Fn14 block 96, PAX8 inh HTS inactive and TROY signal inh inactive.
`Cc1nc(C)c(-c2csc(Nc3ccccn3)n2)s1` gave LGR2 antag inactive, EWS-Fli inh inactive, TWEAK Fn14 block 55, PAX8 inh HTS inactive and TROY signal inh inactive.
`COCC(=O)N1C[C@H](C)[C@H](OC)CN(C)C(=O)c2ccc(NC(=O)c3ccc(OC)cc3)cc2OC[C@H]1C` gave LGR2 antag inactive, EWS-Fli inh inactive and PAX8 inh HTS inactive.
Screening CCN(CC)S(=O)(=O)c1cc(NC(=O)c2ccc3c(c2)NC(=O)C(C)S3)ccc1C (configuration not stated) returned LGR2 antag inactive, EWS-Fli inh inactive, TWEAK Fn14 block 89, PAX8 inh HTS inactive and TROY signal inh 67.
O=C(Nc1ccccc1)N1CCCC1 was read as LGR2 antag inactive, TWEAK Fn14 block inactive and TROY signal inh inactive.
C[C@H](CO)N1C[C@H](C)[C@@H](CN(C)S(=O)(=O)c2ccc(F)cc2)Oc2ccc(NC(=O)Nc3ccc4c(c3)OCO4)cc2CC1=O was read as LGR2 antag inactive and EWS-Fli inh inactive.
CC(C)C1CC(N(C)C)=CC(=S)N1 (configuration not stated) was read as LGR2 antag inactive, EWS-Fli inh inactive and PAX8 inh HTS 78.
`Cc1cccc(/C=N/NC(=O)c2ccccc2OCc2cccc(Br)c2)n1` gave LGR2 antag inactive, EWS-Fli inh inactive, TWEAK Fn14 block 77, PAX8 inh HTS inactive and TROY signal inh inactive.
Screening Nc1nc(=S)c2ncn(C3OC(CO)C(O)C3O)c2[nH]1 (configuration not stated) returned LGR2 antag inactive, EWS-Fli inh inactive, TWEAK Fn14 block inactive, PAX8 inh HTS inactive and TROY signal inh inactive.
For Cc1cccc(N2CCN(Cc3cn(C)nc3-c3ccccc3F)CC2)n1 the results were LGR2 antag inactive, EWS-Fli inh 59, TWEAK Fn14 block inactive, PAX8 inh HTS inactive and TROY signal inh inactive.
CCCNC(=O)N1C[C@H]2[C@@H](c3ccccc31)[C@H](CO)N2C(=O)Nc1ccccc1 was read as LGR2 antag inactive, EWS-Fli inh inactive and PAX8 inh HTS inactive.
For Cc1ccc(-c2[nH]c3ccccc3c2SCCNC(=O)c2ccc(S(=O)(=O)N3CCOCC3)cc2)cc1 the results were LGR2 antag inactive, EWS-Fli inh inactive, TWEAK Fn14 block inactive, PAX8 inh HTS 62 and TROY signal inh inactive.
For C[C@H](CO)N1C[C@H](C)[C@@H](CN(C)Cc2ccc(Cl)c(Cl)c2)Oc2ccc(NC(=O)Nc3ccc(F)cc3)cc2CC1=O the results were LGR2 antag inactive, EWS-Fli inh 63 and PAX8 inh HTS 84.
For CCOc1ccc(-n2c(-c3ccccc3)c[n+]3c2CCC3)cc1 the results were LGR2 antag inactive, EWS-Fli inh inactive, TWEAK Fn14 block inactive, PAX8 inh HTS 82 and TROY signal inh inactive.
For CC(C)c1ccc(OCc2nc(-c3ccccn3)no2)c(Br)c1 the results were TWEAK Fn14 block inactive, PAX8 inh HTS inactive and TROY signal inh inactive.
Screening CCN(CC)C(=O)C1=C(C)N(CCCN2CCCC2=O)C(=O)C(CC(=O)NC2CC2)C1 (configuration not stated) returned LGR2 antag inactive, EWS-Fli inh inactive, TWEAK Fn14 block inactive, PAX8 inh HTS inactive and TROY signal inh inactive.
Screening CO[C@@H]1CN(C)C(=O)c2ccc(NC(=O)Nc3cccc(F)c3)cc2OC[C@H](C)N(C(=O)Nc2c(C)noc2C)C[C@H]1C returned LGR2 antag inactive, EWS-Fli inh inactive and PAX8 inh HTS inactive.
